Data published in PubChem BioAssay AID743287 (Broad Institute, 2014).
“And” between values parts separate entries of the source, which are not always exact repeats. Equal values may be shown once. Out of some 370,000 compounds screened, about 2,300 (0.62%) were called active.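 Rule for the calls: active = lowest replicate activation of at least 40%, so every replicate reaches that level; inactive = the rest.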 Many of the other results were omitted from the sample, so actives are more common in it than they were.

Experiment: GLuc luminescence reporter in INS-1E cells, primary screen for activators of glucose-dependent secretion of insulin (AID 743287);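 note: 0% = median of neutral control wells and 100% = median of IBMX positive control wells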
Details: INS-1E GLuc reporter insulin secretion, 2-3 h, at 16.6 µM, hits give high values

activation, inactive:
COCC#Cc1cnc2c(c1)C(=O)N([C@H](C)CO)C[C@H](C)[C@H](CN(C)C(=O)Cc1cccnc1)O2 27.8%
COc1ccccc1NC(=O)N1CCCCN2[C@@H](CO)[C@@H](c3ccc(C#Cc4ccccc4)cc3)[C@@H]2C1 -22.8%
C[C@H]1CN([C@@H](C)CO)C(=O)Cc2cc(NC(=O)NC3CCCCC3)ccc2O[C@H]1CN(C)S(=O)(=O)c1ccccc1 -7.37%
Cc1ccc(COC(=O)CN2C(=O)NC3(CCCC3)C2=O)cc1 6.93%
O=C(C[C@@H]1CC[C@@H]2[C@H](COC[C@H](O)CN2S(=O)(=O)c2ccccc2)O1)N[C@H]1CCN(Cc2ccccc2)C1 4.06%
COc1ccc2c3c(n(C)c2c1)[C@H](CO)N(C(=O)c1ccncc1)CC31CCN(CC2CC2)CC1 14.2%
Cc1ccc(S(=O)(=O)N(C)C[C@@H]2Oc3c(NC(=O)C4CCCCC4)cccc3C(=O)N([C@H](C)CO)C[C@H]2C)cc1 -9.86%
CC1CCN(c2nc3c(c(=O)[nH]c(=O)n3C)n2CCCc2ccccc2)CC1 3.62%
CCOC(=O)C1(Cc2cccc(OC)c2)CCCN(S(=O)(=O)c2cccnc2)C1 (stereo not given) -3.61%
CC(C)NC(=O)N(C)C[C@@H]1OCCCC[C@H](C)Oc2ccc(NC(=O)Nc3ccccc3)cc2C(=O)N([C@H](C)CO)C[C@@H]1C -11.5%
Cc1ccc(S(=O)(=O)N(C)C[C@H]2Oc3c(NS(=O)(=O)c4ccc(Cl)cc4)cccc3C(=O)N([C@H](C)CO)C[C@@H]2C)cc1 11.6%
O=C(CSc1nc2[nH]ncc2c(=O)[nH]1)Nc1ccc(F)cc1 5.73%
O=C(C1CCOCC1)N1CC(=O)N2[C@H](CO)[C@H](c3ccc(C#CC4CCCCC4)cc3)[C@H]2C1 6.98%
COc1ccc(CCNC(=O)CSc2nc(-c3ccc(OC)c(OC)c3)ccc2C#N)cc1 46.1%
COc1ccc(C2OCC3(CO2)SC(=O)NC3=O)cc1OC (stereo not given) 21.8%
CCc1cnc(N2[C@H](C#N)[C@H](c3ccccc3-c3ccccc3C)[C@H]2CO)s1 -14.3%
COC(=O)C1=C(C)N(Cc2ccc(F)cc2)C(=S)NC1c1cccc(Cl)c1 (stereo not given) -20.6%
CCC(=O)N(C)C[C@@H]1Oc2ncc(C#Cc3ccccc3)cc2C(=O)N([C@@H](C)CO)C[C@H]1C -1.97%
COCC(=O)N(C)C[C@@H]1Oc2cc(C#CC3CC3)ccc2S(=O)(=O)N([C@H](C)CO)C[C@H]1C 5.41%
CCOC(=O)c1c(NC(=O)C2CCN(S(=O)(=O)c3ccc(Cl)cc3)CC2)sc2c1CCCC2 -4.47%
Nc1[nH]c(C(=O)c2ccccc2)c(-c2ccc(Br)cc2)c1C(=O)NC1CC1 2.55%
CN(CCC(=O)Nc1cc(S(=O)(=O)N(C)C)ccc1Cl)CC(=O)Nc1ccc(F)cc1 -1.06%
COc1ccc(CN2[C@@H](CO)[C@@H]3c4ccccc4N(C(=O)Nc4ccccc4)C[C@@H]32)cc1 -18.4%
CC(=O)N(C)C[C@@H]1Oc2ccc(NC(=O)NC(C)C)cc2C(=O)N(C)C[C@H]1C 9.69%
CC(C)NC(=O)N(C)C[C@H]1Oc2ccc(NS(C)(=O)=O)cc2C(=O)N(C)C[C@@H]1C -0.922%
Cc1ccc(C(C)C)cc1OCCN1CCCC1 12.9%
Oc1c(Br)cc(/C=N/NC(=S)NCC2CCCO2)cc1Br (stereo not given) -34.5%
C[C@H](CO)N1C[C@H](C)[C@@H](CN(C)C)Oc2ncc(-c3cccc(F)c3)cc2C1=O -1.15%
CCCCc1nc(NCc2ccccc2)c(C#N)c2c1CCCC2 -17.4%
CC(=O)Nc1ccc(NC(=O)C2CCCN2S(=O)(=O)c2cccc(C(F)(F)F)c2)cc1 (stereo not given) -4.8%
C/C=C/c1ccc([C@@H]2[C@@H](CN(C)C(C)=O)N(C(=O)C3CC3)[C@H]2CO)cc1 -3.3%
O=C(C[C@H]1C[C@H]2c3cc(NC(=O)NC4CCCC4)ccc3O[C@H]2[C@@H](CO)O1)NCc1ccc(-c2ccccc2)cc1 -0.703%
O=C(C[C@H]1CC[C@H](NC(=O)CCN2CCCCC2)[C@@H](CO)O1)Nc1ccccc1 33.8%
COc1ccc(NC(=O)C2Cc3c(-c4cccc(NC(C)=O)c4)ccnc3O2)cc1OC (stereo not given) -7.03%
Cc1cccc(-c2c(NC(=O)c3ccco3)oc3ccc(Cl)cc3c2=O)c1 -13.2%
COc1ccccc1CNC(=O)CCCn1c(=O)c2ccccc2n(CC(=O)NC2CCCC2)c1=O -9.86%
CC(=O)Nc1ccc2c(c1)CC(=O)N(C)C[C@H](C)[C@H](CN(C)S(C)(=O)=O)O2 17.7%
COc1ccc(C(=O)Nc2ccc(C3(C#N)CCCC3)cc2)cc1OC -6.21%
CC(C)NC(=O)N(C)C[C@H]1Oc2ccc(N(C)C)cc2CC(=O)N(C)C[C@@H]1C 0.073%
COc1ccccc1CCn1cnc(-c2ccccc2)c1C(C)C 40.3%
O=C(Nc1ccccc1F)N[C@H]1C=C[C@H](CC(=O)N2CCCCC2)O[C@H]1CO -5.96%
O=C(Nc1cc(F)ccc1F)N1CCCCN2[C@H](CO)[C@@H](c3ccc(-c4cccnc4)cc3)[C@@H]2C1 -2.5%
CO[C@H]1CN(C)C(=O)c2ccc(NC(=O)c3cc(C)on3)cc2OC[C@@H](C)NC[C@@H]1C 14.3%
COc1ccc2c3c(n(C)c2c1)[C@H](CO)N(Cc1ccccc1Cl)CC31CN(C(=O)CN(C)C)C1 11.4%
O=C(CNC(=O)c1cc(S(=O)(=O)N2CCOCC2)ccc1N1CCCC1)Nc1ccc(F)c(F)c1 -28.2%
O=C(COC(=O)c1ncc(Cl)c(Cl)c1Cl)NNC(=O)c1ccccc1 -6.14%
Cc1onc(-c2c(F)cccc2Cl)c1C(=O)Nc1cccc(S(=O)(=O)N2CCCCC2)c1 -9.79%
C[C@@H]1CN([C@H](C)CO)C(=O)c2cc(C#Cc3ccncc3)cnc2O[C@H]1CN(C)Cc1ccncc1 9.79%
C[C@@H]1CN(C)C(=O)c2cccc(N(C)C)c2O[C@H]1CN(C)S(C)(=O)=O 23.8%
C/C=C/c1ccc2c(c1)O[C@@H](CN(C)C(=O)c1ccncc1)[C@@H](C)CN([C@H](C)CO)S2(=O)=O 9.46%
CCOC(=O)c1sc2nc(C)nc(Nc3ccc(OC)c(OC)c3)c2c1C 15.4%
O=C(CC1CC1)N1[C@@H](CO)[C@H](c2ccccc2)C12CN(Cc1cccnc1)C2 2.36%
CCCC#Cc1ccc2c(c1)O[C@H](CN(C)C(=O)C1CCCCC1)[C@H](C)CN([C@H](C)CO)S2(=O)=O -12.4%
CCCNC(=O)N1CC(=O)N2[C@H](CO)[C@H](c3ccc(C#Cc4cccc(OC)c4)cc3)[C@H]2C1 -24.3%
O=C(NCC[C@@H]1CC[C@@H](NS(=O)(=O)c2ccc(Cl)cc2)[C@@H](CO)O1)c1ccccc1F 6.92%
COc1ccc(CCNC(=O)C(=O)NCc2ccccc2C)cc1OC 30.4%
CCS(=O)(=O)Nc1ccc2c(c1)C(=O)N(C)[C@H]1CC[C@@H](CC(=O)N3CCCCC3)O[C@H]1CO2 -5.88%
CO[C@@H]1CN(C)C(=O)c2ccc(NS(=O)(=O)c3ccc(Cl)cc3)cc2OC[C@@H](C)N(C)C[C@H]1C -6.5% and 12.1%
O=C(C1CCCCC1)N1C[C@@H]2N[C@H](C1)C2c1ccc(-c2cccc(F)c2)cc1 (stereo not given in full) 22.3% and -4.66%
CNC(=O)C[C@H]1CC[C@@H]2[C@H](COc3ccc(NC(=O)C(C)C)cc3C(=O)N2C)O1 4.65%
C[C@@H]1CN([C@H](C)CO)C(=O)c2cc(NC(=O)Cn3cnnn3)ccc2O[C@@H]1CN(C)C(=O)Nc1ccc2c(c1)OCO2 6.33%

activation, active:
NS(=O)(=O)c1ccc(CNC(=O)c2cc(S(=O)(=O)N3CCOCC3)ccc2N2CCCC2)cc1 46.1%
Cc1ccc(S(=O)(=O)N(C)c2nc3ccccc3n3c(C(C)C)nnc23)cc1 66.1%
CCC1OC(C2CC2)CC2=C1C(=O)OC(C)(C)O2 (stereo not given) 44.5%
Clc1ccc(Cl)c(Oc2ccc(Oc3nc(Cl)ccc3Cl)cc2)n1 43.2%
CN(C)CCNC(=O)c1cccc(-c2cnc3c(NC=O)cc(-c4cccc(C(F)(F)F)c4)cn23)c1 52.7%
COc1ccc(-c2nn3c(-c4ccccc4)nnc3s2)cc1OC 140%
COc1ccc(Cc2nnc(SCC(=O)Nc3ccc(C)c(C)c3)o2)cc1OC 71.9%
COC(=O)c1c(C)oc(C)c1S(=O)(=O)Nc1ccc(C(C)C)cc1 52.6%
CCN(CC)S(=O)(=O)c1ccc2nc(COC(=O)c3n[nH]c4ccccc34)[nH]c2c1 57.7%
CNC(=S)N/N=C/c1ccc(OCc2ccccc2)c(Br)c1 107%
CCOC(=O)C1(Cc2cccc(OC)c2)CCCN(C(=O)CCSC)C1 (stereo not given) 51.6%
CCCCCc1c(Cc2ccccc2)ncn1CCc1ccccc1OC 70%
O=C(O)CCCCCCCCCC[n+]1ccccc1 91.6%
COc1ccc(/C=C/C(=O)Nc2ccc3c(c2)OCCO3)cc1OC 53.8%
